p53 reactivation: qHTS assay for re-activators of p53 using a Luc reporter. H1299 p53-A138V BP100-luciferase reporter, luminescence, 24 h. Potency, µM (series often up to 92.2 µM), for the others: at the top dose activity change, positive = activation, actives largely listed as activators. 320,000 tested, 0.063% active. AID 504706, 2011; note: % of control where 0% means no effect; nearly all actives have a fitted effect of over 45% in size
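H1299 (p53-null), stable ts p53-A138V + BP100-Luc; 1000 cells/well, Opti-MEM/10% FBS; cpd 4 pt, 1:5; 24 h, 37 deg C, 5% CO2; detection reagent 10 min RT; luminescence.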
Eya2 inh: qHTS Assay for Inhibitors of the Phosphatase Activity of Eya2; Protein phosphatase EYA2 (Homo sapiens), O00167; recombinant Eya2, OMFP fluorescence dephosphorylation (OMFP is methylfluorescein phosphate); Potency, µM (doses to about 76.9 µM), for inactives: at the top dose activity, negative = inhibition, actives largely listed as inhibitors; 330,000 tested, 0.006% active; note: % is set by controls: 0 for no effect and ±100 for the full control effect
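Eya2 protein (added as 0.2 uM solution) was preincubated with compound for 10 min at ambient temperature in 50 mM HEPES pH 7.5, 50 mM NaCl, 5 uM MgCl2, 0.05% BSA, 1 mM DTT. OMFP (added at 50 uM) then reacted 10 min; fluorescence read at 485/525 nm.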
Mm-Cpn inhibitor: Inhibitors of TCP-1 ring complex (TRiC) of Methanococcus maripaludis (MmCpn): qHTS | Chaperonin Mm-Cpn (Methanococcus maripaludis) | purified Mm-Cpn ATPase, ADP Transcreener TR-FRET | Potency, µM (highest dose often 76.9 µM), for inactives: at the top dose activity, negative = inhibition, most hits filed as inhibitors | 330,000 tested, 0.031% active | AID 504842, 2011; note: % is set by controls: 0 for no effect and ±100 for the full control effect; nearly all actives have a fitted effect of over 80% in size
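Compound-treated chaperonin, 25 nM final, turns over 10 uM ATP at 37°C for 30 min following a 10 min preincubation; ADP generated competes with ADP-d2 for Eu-cryptate antibody, lowering FRET.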
ClpP mod: qHTS Assay for Activators of ClpP | AID 651965, 2013 | ATP-dependent Clp protease proteolytic subunit (Bacillus subtilis (strain 168)), P80244 | Potency, µM (doses to about 57.5 µM), for inactives: top-dose activity change, negative = active | 340,000 tested, 1.9% active | purified B. subtilis ClpP, FRET peptide cleavage, 20 min; active = well fitted falling curve with a large enough effect; inconclusive = small, poorly fitted or top-dose-only effect; inactive = no such curve, though single readings can be large or run the other way; note: the source files actives as falling curves though it sought activators and does not explain the sign; nearly all actives have a fitted effect of over 65% in size
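FRET quenching reversal measured ClpP activation: 10 microg/mL B. subtilis ClpP at pH 8 with the FRET-FV decapeptide, read at 430 nm after 320 nm excitation. The 20-min minus 0-min signal was scaled between DMSO/no-enzyme wells and ADEP (5.8 microM final).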
Integrin act MD: qHTS for Activators of Integrin-Mediated Alleviation for Muscular Dystrophy. AID 624291, 2012. Potency, µM (titrated, usually from 38.3 µM), for inactives: top-dose activation, usual class: activators. 350,000 tested, 0.064% active. alpha7betagal myoblasts, beta-gal FDG fluorescence, 48 h;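 note: 100% = response of the positive control SU9516; nearly all actives have a fitted effect of over 60% in size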
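Alpha7betagal+/- myoblasts (passage 13) were plated 16-24 hr, then exposed to compounds (1:260 dilution of DMSO stock) for 48 hours at 37C. After MPER lysis, β-galactosidase reporter activity was read as FDG fluorescence (ex 480/em 540) after 30 minutes.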
USP2a block: qHTS Assay for Inhibitors of Ubiquitin-specific Protease USP2a Using CHOP2 as the Reporter; Ubiquitin carboxyl-terminal hydrolase 2 (Homo sapiens), O75604; USP2 core, Ub-CHOP2 coupled fluorogenic reporter, 485/531; Potency, µM (titrated, usually from 38.3 µM), inactives show at the highest dose activity change, negative = inhibition, usual class: inhibitors; 330,000 tested, 0.01% active; AID 463254, 2010;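 note: plate controls were DMSO wells for no effect and full inhibition by NEM control for full effect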
Target sequence (O75604 whole entry, looked up): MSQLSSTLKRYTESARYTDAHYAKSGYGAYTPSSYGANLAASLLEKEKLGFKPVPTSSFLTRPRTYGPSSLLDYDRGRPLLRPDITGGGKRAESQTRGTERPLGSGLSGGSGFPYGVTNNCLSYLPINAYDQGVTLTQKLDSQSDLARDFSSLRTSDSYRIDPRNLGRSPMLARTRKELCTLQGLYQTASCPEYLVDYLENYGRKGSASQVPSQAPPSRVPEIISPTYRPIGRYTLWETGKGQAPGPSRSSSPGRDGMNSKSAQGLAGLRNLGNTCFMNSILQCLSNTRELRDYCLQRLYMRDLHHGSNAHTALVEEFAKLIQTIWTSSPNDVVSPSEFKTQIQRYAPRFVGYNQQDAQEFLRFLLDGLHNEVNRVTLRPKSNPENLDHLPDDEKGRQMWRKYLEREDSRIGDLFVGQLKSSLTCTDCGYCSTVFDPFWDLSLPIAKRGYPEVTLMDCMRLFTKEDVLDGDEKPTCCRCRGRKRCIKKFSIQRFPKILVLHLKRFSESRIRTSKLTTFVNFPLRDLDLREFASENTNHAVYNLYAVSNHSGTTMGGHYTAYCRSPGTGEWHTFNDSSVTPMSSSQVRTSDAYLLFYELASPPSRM
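Deubiquitinase activity read as fluorescence (485/531 nm) after Ub-CHOP2 cleavage activates the enterokinase reporter on its substrate; USP2 core 10nM, Ub-CHOP2 and substrate 25nM each, 30min compound preincubation then 60min RT; data normalized to NEM, curves fitted.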
The depositor's hits bear a star; ? = inconclusive; nt = no result shown; [ ] = dose if it differs, or a comment. This excerpt belongs to a sample that is enriched for hits. Unless noted, calls come from the whole dose curve; as a rule, active = well fitted curve in the direction sought with a large enough effect; inconclusive = small, poorly fitted or top-dose-only effect, or another doubt; inactive = no such curve, though single readings can be large; an effect the other way counts as inactive or inconclusive. Potency is the fitted concentration of half-maximal effect.

SMILES | p53 reactivation | Eya2 inh | Mm-Cpn inhibitor | ClpP mod | Integrin act MD | USP2a block
CC(C)Cc1nc(N2CCOCC2)c(C#N)c2c1COC(C)(C)C2 | 19% | -6% | -1% | 28µM* | 3% | 2%
Cc1ccc(C(=O)NC2CCCCCCC2)cc1S(=O)(=O)N1CCOCC1 | 22% | -21% | 0% | 1% | -15% | -1%
Cc1nnc(NC(=O)CSCc2ccccc2)s1 | -3% | 1% | 3% | -2% | -6% | 1%
CCOC(=O)c1sc2nc(N3CCOCC3)c3c(c2c1N)CCCC3 | 2% | 11% | -1% | 32µM* | 15% | 6%
NS(=O)(=O)c1ccc(NC(=O)c2cc(-c3cccs3)nc3ccccc23)cc1 | -5% | 1% | -8% | ? | -26% | 1%
O=S(=O)(c1ccc2c(c1)C(=NO)c1cc(S(=O)(=O)N3CCCCC3)ccc1-2)N1CCCCC1 | -11% | 18% | -6% | 28µM* | -13% | 1%
CCCc1cc(C(=O)O)c2ccccc2n1 | -1% | 9% | 0% | -2% | 3%[7.66 µM] | -5%
O=S(=O)(Nc1nc(SCc2ccc(Cl)cc2)n[nH]1)c1ccc(F)cc1 | 10% | -24% | 1% | 18µM* | 9% | -1%
COc1ccc(-c2ccc(=O)n(CC(=O)NCc3ccco3)n2)cc1 | -9% | -21% | 0% | 25µM* | -4% | -3%
Cc1ccc(CSCC(=O)Nc2ccc(N3CCOCC3)cc2N2CCOCC2)cc1 | 4% | 21% | 1% | 35µM* | -4% | 0%
O=C(NN=C1CCCCCCC1)c1ccc(F)cc1 | 17% | 12% | 0% | nt | -8% | -1%
CCCc1nc2sc3c(c2c(=O)[nH]1)CCCC3 | -2% | 3% | 3% | 0% | 8% | -5%
COCCn1c(=O)[nH]c2cc(C(=O)NCCCN3CCN(c4ccc(F)cc4)CC3)ccc2c1=O | 3% | -7% | 0% | 28µM* | -19% | -2%
CCOc1ccc(NC(=O)c2oc3ccccc3c2NC(=O)COc2cccc(OC)c2)cc1 | nt | nt | nt | 33% | nt | nt
O=Cc1ccnc2ccccc12 | nt | nt | nt | -2% | nt | nt
Cc1ccc(Nc2nc(-c3c(C)nc4ccccn34)cs2)cc1 | 11% | 12% | -5% | 28µM* | -45% | -11%
Cc1c(C(=O)OC(C)C)sc2nc[nH]c(=O)c12 | 4% | 7% | -10% | ? | -12% | 0%
Cc1cc(=O)oc2ccc(OC(C)C(=O)O)cc12 (centres undefined) | 1% | 5% | -2% | 32µM* | 10% | 3%
CC(C)(C)S(=O)(=O)c1ccc2nc3c(n2c1)CCCC3 | -1% | -11% | -1% | 28µM* | 10% | 0%
CC(C)c1nc(N2CCOCC2)c(C#N)c2c1CCC2 | 25% | -1% | 1% | 25µM* | 10% | 0%
Cc1ccc(NC(=O)c2ccc(NC(=O)C3CCCC3)cc2)c(C)c1 | nt | nt | nt | -5% | nt | nt
Cc1ccc(S(=O)(=O)N2CCOCC2)cc1NC(=O)COc1ccc2c(C)cc(=O)oc2c1 | -13% | -8% | 0% | 32µM* | 15% | 1%

Screening results from PubChem.
